# Shown are actives, neighbours in structure and some others; about 19% of the full set was active somewhere.
# MCF10A rerep: A quantitative high throughput screen for small molecules that induce DNA re-replication in MCF 10a normal breast cells. MCF 10A DNA re-replication, Hoechst nuclear intensity, 48 h. Potency, µM (highest dose often 46.1 µM), for the others: top-dose activity, positive = re-replication, hits mostly activators. 2.9% of 350,000 active. AID 624296, 2012; further: potency means the concentration at half of the fitted maximal effect; % of control where 0% means no effect; nearly all actives have a fitted effect of over 50% in size
# IL1B secr inh: qHTS for Inhibitors of Inflammasome Signaling: IL-1-beta AlphaLISA Primary Screen | THP-1 LPS/ATP IL-1B secretion, AlphaLISA, 16 h; hits give low values | activity change, % at 57.5 µM | AID 743279, 2014 | 4.7% of 360,000 active; in the data active means activity change below about -50%; inconclusive means mostly about -30% to -49%; further: on the % scale 0 is the no-effect control and ±100 the full control effect
#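 THP-1 cells pretreated 1 hr with compounds (up to 57.5 uM final), then stimulated with LPS (250 ng/mL final) plus ATP (1.25 mM final); secreted IL-1B measured by AlphaLISA after 16 hr, decreased signal indicating inhibition.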
# DT40 TDP1 CPT: qHTS for Inhibitors of human tyrosyl-DNA phosphodiesterase 1 (TDP1): qHTS in cells in presence of CPT. chicken DT40 Tdp1-/-;hTDP1 cells + 20 nM CPT, ATP luminescence, 48 h. AID 686979, 2013. 12% of 420,000 active. Potency, µM (titrated, usually from 46.2 µM), for the others: at the highest dose activity change, negative = growth inhibition, hits mostly inhibitors; further: potency means the concentration at half of the fitted maximal effect; on the % scale 0 is the no-effect control and ±100 the full control effect; nearly all actives have a fitted effect of over 55% in size
#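 Cell growth measured by CellTiter-Glo luminescence after a minimum 48 h, 37 C compound exposure with 20 nM CPT in Tdp1-knockout DT40 cells stably expressing hTDP1, seeded 400/well; qHTS titration format.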
# DT40 TDP1 no CPT: qHTS for Inhibitors of human tyrosyl-DNA phosphodiesterase 1 (TDP1): qHTS in cells in absence of CPT. DT40 Tdp1-/- hTDP1 cells, no CPT, ATP luminescence, 48 h. Potency, µM (titrated, usually from 46.2 µM), for the others: top-dose activity change, negative = growth inhibition, actives largely listed as inhibitors. 15% of 420,000 active. AID 686978, 2013; further: potency means the concentration at half of the fitted maximal effect; on the % scale 0 is the no-effect control and ±100 the full control effect; nearly all actives have a fitted effect of over 55% in size
#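 Chicken DT40 Tdp1-/- cells complemented with human TDP1, screened without camptothecin (DMSO vehicle only), 400 cells/well. Compounds pin-transferred, cells incubated at 37 °C for at least 48 hr. Growth read as ATP-dependent luminescence (CellTiter-Glo, 30 min at RT).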
# SW480 rereplic: A quantitative high throughput screen for small molecules that induce DNA re-replication in SW480 colon adenocarcinoma cells | SW480 DNA re-replication, Hoechst DNA content imaging, 48 h | Potency, µM (top dose mostly 46.1 µM), for the others: at the highest dose re-replication activation, hits mostly activators | 1.8% of 340,000 active | AID 624297, 2012; further: potency means the concentration at half of the fitted maximal effect; % of control where 0% means no effect; nearly all actives have a fitted effect of over 55% in size
#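 Image-based DNA-content assay: after two days of treatment, nuclei were labelled with the DNA dye Hoechst and imaged, and hits were compounds raising the count of nuclei showing high fluorescence intensity.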
# Chronic BCR inh: qHTS Assay to Find Inhibitors of Chronic Active B-Cell Receptor Signaling | ABC-DLBCL IkBa-CBG/CBR reporter, luminescence ratio, 4 h | Potency, µM (series often up to 46.1 µM), inactives show at the top dose activity change, negative = inhibition, most hits filed as inhibitors | 0.05% of 340,000 active | AID 493014, 2011; active means well fitted inhibition curve with a large enough effect in the signal ratio, with a control signal flat, not every such curve was filed as active; inconclusive means small, poorly fitted or top-dose-only effect, or effect the other way, or a change in a side signal; the % refers to the signal ratio;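 further: potency means the concentration at half of the fitted maximal effect; plate controls were basal doxycycline-induced cells for no effect and cells given 10 µM MG132 for full effect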
#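 TMD8 human ABC-DLBCL cells with doxycycline-inducible IκBα–green luciferase fusion and unfused red luciferase, in 0.5% FBS medium; compounds up to 46 uM, 4 h at 37C. Green/red luminescence ratio, filter-overlap corrected, fitted to concentration-response curves.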
# * = called active by the depositor; ? = inconclusive; nt = not tested or not shown. Unless noted, the call rests on the fitted dose curve; in most records, active means well fitted curve in the direction sought with a large enough effect; inconclusive means small, poorly fitted or top-dose-only effect, or another doubt; inactive means no such curve, though single readings can be large; an effect the other way counts as inactive or inconclusive.
SMILES,MCF10A rerep,IL1B secr inh,DT40 TDP1 CPT,DT40 TDP1 no CPT,SW480 rereplic,Chronic BCR inh
O=C(Cn1cnc2c(nc3n2CCCCC3)c1=O)Nc1ccc(F)c(Cl)c1,nt,nt,-23.1%,-17.9%,nt,nt
CCOC(=O)C1=C(CSc2nc(-c3ccccc3)ccc2C#N)OC(N)=C(C#N)C1c1ccc(OC)cc1 (configuration not stated),16.4µM*,29.7,8.2µM*,9.2µM*,?,5.6%
Cc1noc(C)c1S(=O)(=O)N(C)C[C@H]1Oc2ccc(NC(=O)CCC(F)(F)F)cc2C(=O)N([C@H](C)CO)C[C@@H]1C,7.9%,5.7,6.4%,0.7%,-22.6%,?
CC(C)NC(=O)C1(C)CCCN1C(=O)c1ccc2c(c1)C(C)(C)CCC2(C)C (configuration not stated),nt,67.0,4.61µM*,3.66µM*,nt,nt
COc1cccc(NC(=O)C2CC2)c1,-3.9%,-10.7,5.8µM*,-3.9%,-4.9%,0.1%
O=C(Cn1c(=O)c2cccn2c2ccc(F)cc21)Nc1cccc(F)c1,nt,nt,-6.9%,-22.6%,nt,nt
Fc1ccc(-c2csc(-c3ccncc3)n2)cc1,-2.8%,4.5,16.3%,15.7%,-2.1%,0.4%
COc1cc2nc(CC(O)c3nc4cc(OC)c(OC)cc4[nH]3)[nH]c2cc1OC (configuration not stated),nt,nt,7.08µM*,6.31µM*,nt,nt
CCN(CC)C(=O)Cn1cc([N+](=O)[O-])cc1[N+](=O)[O-],-1.0%,-6.7,-9.9%,-5.6%,-1.6%,nt
CCN(c1ccccc1)S(=O)(=O)c1ccc(OC)c(NC(=O)Cc2ccccc2OC)c1,10.0%,0.0,23.1µM*,23.1µM*,-33.3%,-1.3%
CC(=O)c1ccc(N2CCN(C(=O)Nc3ccc(Cl)cc3)CC2)cc1,12.8%,-9.3,?,10.3µM*,-3.6%,7.4%
NC(=O)CCn1ccc2ccccc21,?,5.3,-13.6%,-3.2%,?,1.6%
Cc1nc(CC(=O)Nc2cccc(C)c2C)cs1,nt,nt,-2.8%,-21.8%,nt,nt
COc1ccc(NC(=O)c2ccc3ccccc3n2)cc1S(=O)(=O)N1CCCCC1,?,?,20.6µM*,16.4µM*,10.9%,3.5%
O=S(=O)(NC1c2cccc3cccc(c23)C1Sc1ncccn1)c1ccccc1 (configuration not stated),?,-2.8,?,20.6µM*,-20.4%,-2.5%
CC(=O)c1c(C)nn(CC(O)Cn2c3c(c4cc(C)ccc42)CCCC3=O)c1C (configuration not stated),?,-62.2*,?,?,?,-0.1%
COc1cccc(C(=O)COc2ccc(NC(=O)c3cccs3)cc2)c1,?,-6.7,?,?,-0.2%,?
CCC(C(=O)O)n1nc(-c2ccccc2)c2cc(Cl)ccc21 (configuration not stated),19.1%,21.9,10.4%,2.1%,1.8%,-0.1%
NC1CCN(c2cccc(Cl)n2)CC1,1.6%,nt,3.7%,?,-2.1%,nt
CC(C)C[C@@H]1O[C@H](C(C)C)Cc2[nH][nH]c(=O)c21,nt,34.2,?,?,nt,nt
Cc1ccc(N2C(=O)C(CN3CCCCC3)C2c2ccccc2)cc1 (configuration not stated),?,0.7,?,18.4µM*,-2.7%,-1.2%
